# Compounds with a hit are over-represented: about 19% of the library has one in this group of screens.
# HT1080NT lethal: qHTS for induction of synthetic lethality in tumor cells producing 2HG: qHTS for the HT-1080-NT fibrosarcoma cell line; HT-1080-NT fibrosarcoma viability, CellTiter-Glo ATP luminescence, 48 h; Potency, µM (highest dose often 46.1 µM), for the others: at the highest dose activity, negative = less viability, actives largely listed as cytotoxic; 1.6% of 360,000 active;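 also: NT is the 2HG producing partner of a matched IDH1 knockdown line; potency is read from the fitted curve at half-maximal effect; 0% = DMSO-treated cells and -100% = media-only wells without cells; nearly all actives have a fitted effect of over 55% in size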
#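 750 cells/well, RPMI + 5% FBS; 2 h settle, compound pin-transfer, 48 h at 37 degrees C. CellTiter-Glo 10 min RT, luminescence. Normalized to DMSO and media-only wells.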
# IL-1B inflam inh: qHTS for Inhibitors of Inflammasome Signaling: IL-1-beta AlphaLISA Primary Screen. 4.7% of 360,000 active. THP-1 LPS/ATP IL-1B secretion, AlphaLISA, 16 h; hits give low values. activity change, % at 57.5 µM. AID 743279, 2014; in the data active = activity change below about -50%; inconclusive = mostly about -30% to -49%
#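 THP-1 cells pretreated 1 hr with compounds (up to 57.5 uM final), then stimulated with LPS (250 ng/mL final) plus ATP (1.25 mM final); secreted IL-1B measured by AlphaLISA after 16 hr, decreased signal indicating inhibition.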
# TDP1 cell CPT: qHTS for Inhibitors of human tyrosyl-DNA phosphodiesterase 1 (TDP1): qHTS in cells in presence of CPT; chicken DT40 Tdp1-/-;hTDP1 cells + 20 nM CPT, ATP luminescence, 48 h; Potency, µM (doses to about 46.2 µM), for inactives: at the top dose activity change, negative = growth inhibition, hits mostly inhibitors; 12% of 420,000 active; AID 686979, 2013; also: potency is read from the fitted curve at half-maximal effect; nearly all actives have a fitted effect of over 55% in size
#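 Chicken DT40 Tdp1-/- cells stably complemented with human TDP1 were seeded at 400 cells/well in medium containing 20 nM camptothecin, exposed to pin-transferred compounds, and grown at 37 °C for at least 48 hr. Viability was read as ATP luminescence.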
# HT1080 IDH1KD tx: qHTS for induction of synthetic lethality in tumor cells producing 2HG: qHTS for the HT-1080-IDH1KD cell line | HT-1080 IDH1 knockdown viability, ATP luminescence, 48 h | Potency, µM (doses to about 46.1 µM), for the others: top-dose activity, negative = toxicity, usual class: cytotoxic | 2% of 360,000 active | AID 686971, 2013;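 also: potency is read from the fitted curve at half-maximal effect; 0% = DMSO wells and -100% = cell-free medium wells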
#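 Viability of IDH1-knockdown HT-1080 fibrosarcoma cells was assessed by CellTiter-Glo after 48 h at 37 °C with titrated compound; concentration-effect curves were classified by fit quality and response size.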
# TDP1 cell noCPT: qHTS for Inhibitors of human tyrosyl-DNA phosphodiesterase 1 (TDP1): qHTS in cells in absence of CPT; DT40 Tdp1-/- hTDP1 cells, no CPT, ATP luminescence, 48 h; Potency, µM (series often up to 46.2 µM), inactives show at the highest dose activity change, negative = growth inhibition, most hits filed as inhibitors; 15% of 420,000 active; AID 686978, 2013; also: potency is read from the fitted curve at half-maximal effect; nearly all actives have a fitted effect of over 55% in size
#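 Camptothecin absent (DMSO only). Human TDP1-complemented DT40 knockout cells, 400 cells/well, 37 °C for minimum 48 hr; ATP measured via CellTiter-Glo, 30 min dark incubation, luminescence.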
# ELG1 repair inh: qHTS screen for small molecules that inhibit ELG1-dependent DNA repair in human embryonic kidney (HEK293T) cells expressing luciferase-tagged ELG1. HEK293T ELG1-luciferase reporter, luminescence, 16 h; DNA damage induced by 5-fluorouridine. Potency, µM (highest dose often 46.1 µM), for inactives: top-dose activity change, negative = inhibition, hits mostly inhibitors. 2.3% of 330,000 active. AID 504467, 2011; also: potency is read from the fitted curve at half-maximal effect; nearly all actives have a fitted effect of over 55% in size
#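 HEK293T cells expressing luciferase-tagged ELG1 (2,000/well) received 5-Fluorouridine plus compound or DMSO for 16 hr at 37 °C. Luciferase was read by ONE-Glo luminescence after 30 min at room temperature.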
# An asterisk follows results filed as active; i = inactive; ? = inconclusive; . = no result given; [ ] = remark or other dose. Unless noted, calls follow the shape of the dose curve; as a rule, active = well fitted curve in the direction sought with a large enough effect; inconclusive = small, poorly fitted or top-dose-only effect, or another doubt; inactive = no such curve, though single readings can be large; an effect the other way counts as inactive or inconclusive. Unless noted, % is scaled to controls: 0 for no effect and ±100 for the full control effect.
SMILES,HT1080NT lethal,IL-1B inflam inh,TDP1 cell CPT,HT1080 IDH1KD tx,TDP1 cell noCPT,ELG1 repair inh
O=C(c1ccc(Cl)cc1)c1c[nH]c(C(=O)NNc2ccccc2)c1,?,-6.1,10.1%,5.17µM*,0.0%,-20.9%
CCN1CCc2c(sc(-n3cccc3)c2C(CCC(C)C)NC(=O)NCCC(=O)OC)C1 (stereo not given),.,.,?,.,25.9µM*,.
CN(C)S(=O)(=O)c1cccc(-c2nnc(SCC(=O)NCCCCCC(=O)O)n2-c2ccc(F)cc2)c1,-0.3%,0.0,17.5%,3.5%,-4.3%,14.2%
COc1ccc(OC)c(CCNC(=O)c2c(C)oc3ncn(CC(C)C)c(=O)c23)c1,.,.,?,.,18.4µM*,.
COc1ccccc1Nc1nc(-c2sc(NC(=O)c3ccccc3)nc2C)cs1,-27.6%,-21.1,?,-20.0%,?,-10.3%
CCOc1ccccc1C1NC(=O)NC(C)=C1C(=O)OC1CCCCC1 (stereo not given),-6.3%,-67.9*,?,5.8%[9.24 µM],?,0.1%
CC(=O)Nc1ccc(-c2ccnc3c2CC(C(=O)Nc2ccc4c(c2)OCO4)O3)cc1 (stereo not given),?,-24.4,6.51µM*,14.6µM*,8.2µM*,.
NC(=O)C1(Nc2ccc(Br)cc2)CCCC1,-10.1%,-2.3,3.7%,-0.8%,-17.4%,.
COc1cc(SC)ccc1C(=O)Nc1cccc(C2OCCCO2)c1,6.8%,?,-28.4%,6.2%,?,?
Cc1ccc(-c2nnc3ccc(SCC(=O)c4ccccc4)nn23)cc1,.,.,?,.,14.1µM*,.
COC(=O)c1ccc(CN2CCC(Oc3ccc(C(=O)N4CCCCC4)cc3)CC2)cc1,4.3%,9.3,?,0.3%,?,.
COc1ccc2c(c1)CCc1c(C(=O)NCCc3ccc(OC)c(OC)c3)noc1-2,9.5%,-16.7,?,-7.4%,12.6µM*,?
C[C@@H](CN1C2=NC[C@H](C)N2C[C@H]1Cc1ccc(O)cc1)NC(=O)CCC1CCCCC1,1.1%,-17.2,11.6µM*,-12.7%,13µM*,5.9%
COc1ccc(NC(=O)C2CCN(S(=O)(=O)c3ccc(N4CCCC4=O)cc3)CC2)c(OC)c1,10.0%,18.0,?,9.1%,-2.0%,6.6%
Cc1ccc2cc(NC(=O)C3(C)CCN3C(C)C)ccc2n1 (stereo not given),17.6%,-18.0,-4.5%,?,-17.5%,.
CC(C)(C)c1ccc(/C=C/C(=O)c2ccc(NC3=NCCCS3)cc2)cc1,?,-100.3*,23.1µM*,?,?,-13.2%
CC[N+](C)(CC)CC(=O)OCC1C(C)C=C(C)CC1C (stereo not given),10.8%,-10.9,?,5.3%,8.2µM*,4.7%
COc1ccc(CCNC(=O)Nc2nc(C(N)CCc3ccccc3)cs2)cc1OC (stereo not given),16.4µM*,?,?,?,?,.

# Source: PubChem BioAssay (National Center for Advancing Translational Sciences (NCATS))
